This is an account of results in PubChem BioAssay (NCI).

The test can be described thus: NCI Yeast Anticancer Drug Screen. Data for the rad50 strain (AID 155).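 Also: 0% = growth of vehicle-only cultures of the same strain.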 The note with it: S. cerevisiae rad50 strain growth inhibition, stronger effect = higher value. The procedure: Growth inhibition of yeast strains with defined genetic alterations is measured as a screen for potential anti-cancer activity. Selected strains with alterations in DNA damage repair or cell cycle control were exposed to compounds and growth inhibition was measured relative to vehicle treated controls. The strain used in this assay is rad50

Where [1] appears, read: at 5.0 µM (retest, dose inferred, filed as 0.5).
Where [2] appears, read: at 50.0 µM (retest, dose inferred, filed as 5.0).

Molecules are shown by their SMILES. The panel holds about 79,000 compounds, 15% with a hit somewhere; the sample as a whole holds those more often. Unmarked numbers belong to inactive results. Activity calls are given as the source filed them. Rule as the data show it: active = growth inhibition above about 70%; inactive = the rest.

`Oc1ccc(CC2CCC(O)CC2)cc1` (configuration not stated): the growth inhibition is, setting by setting: under setting [1], -169%; under setting [2], -33%; (at 50.0 µM) 50.5%.

With `COC(=O)c1ccc(NN)cc1`, the growth inhibition runs as follows: under setting [1], 12%; under setting [2], 39%; (at 50.0 µM) 65.8%.

For `CC1(c2ccccc2)OC(=O)C=CC1=O` (configuration not stated), the growth inhibition was 15% under setting [1], 99% (active) under setting [2] and 99.4% (active) (at 50.0 µM).

As to `O=C(Nn1cc(F)c(=O)[nH]c1=O)C12CC3CC(CC(C3)C1)C2`, the growth inhibition reads like this: under setting [1], 41%; under setting [2], 92% (active); (at 50.0 µM) 21.8%.

In the case of `O=C1C(c2ccc([N+](=O)[O-])cc2)=C(Cl)C(=O)c2c(O)cccc21`, the growth inhibition under setting [1] is -30%, the growth inhibition under setting [2] is -22% and the growth inhibition (at 50.0 µM) was 71.2% (active).

As to `NC(=O)c1ccccc1C(=O)O`, the growth inhibition runs as follows: under setting [1], -6%; under setting [2], 7%; (at 50.0 µM) 12.9%.

In the case of `CC(C)CCCOC(=O)c1cc([N+](=O)[O-])cc([N+](=O)[O-])c1`, the growth inhibition was 12% under setting [1], 30% under setting [2] and 67.8% (at 50.0 µM).

With `CC(=O)OCC1OC(c2cccc3c2c2ccccc2n3S(=O)(=O)c2ccccc2)C(O)C1O` (configuration not stated), the growth inhibition runs as follows: under setting [1], 1%; under setting [2], 93% (active); (at 50.0 µM) 17.4%.

As for `Nc1nc(-c2ccccc2)nc(Cl)c1I`, the growth inhibition is 0% under setting [1], 17% under setting [2] and 74.7% (active) (at 50.0 µM).

For `C=CCc1cc(C(=O)OCC)cc(OC)c1O`, the growth inhibition is, setting by setting: under setting [1], 78% (active); under setting [2], 97% (active); (at 50.0 µM) 5.15%.

As for `CCOC(=O)/C(=C\c1cccc(C(F)(F)F)c1)P(=O)(OCC)OCC`, the growth inhibition reads like this: under setting [1], 31%; under setting [2], 50%; (at 50.0 µM) 75.7% (active).

Regarding `CCN1C2=NC(=O)N(C)C(=O)C2(Cl)C(C(SC)S(=O)(=O)c2ccc(C)cc2)c2ccccc21` (configuration not stated), the growth inhibition under setting [1] was 22%, the growth inhibition under setting [2] is 22% and the growth inhibition (at 50.0 µM) was 88.1% (active).

On to `CCN(CC)CCNc1c2ccccc2nc2cccc([N+](=O)[O-])c12`, for which the growth inhibition under setting [1] is 88% (active), the growth inhibition under setting [2] is 97% (active) and the growth inhibition (at 50.0 µM) was 68.2%.

As for `COc1ccc2nc3cc(Cl)ccc3c(Nc3ccc(O)c(CN4CCN(C)CC4)c3)c2c1`, the growth inhibition reads like this: under setting [1], 25%; under setting [2], 43%; (at 50.0 µM) 66.9%.
